PubChem BioAssay (NCATS)
Where “and” joins values, the source holds several entries; their conditions need not be identical. Equal entries are not always repeated. Records with an inconclusive call do not appear. Calls of active or inactive are those of the source. Unless noted, calls come from the whole dose curve; as a rule, active = well fitted curve in the direction sought with a large enough effect; inconclusive = small, poorly fitted or top-dose-only effect, or another doubt; inactive = no such curve, though single readings can be large; an effect the other way counts as inactive or inconclusive.

How the values were obtained:
[1] = P-glycoprotein substrates identified in KB-8-5-11 adenocarcinoma cell line, qHTS therapeutic library screen (AID 1346987); note: nearly all actives have a fitted effect of over 65% in size; note: potency is the fitted concentration of half-maximal effect
Method in brief: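 P-gp-mediated resistance screen: KB-8-5-11 cells treated 72 h with compounds in dose-response. CellTiter-Glo viability.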

[2] = Natriuretic polypeptide receptor (hNpr1) antagonism - Pilot counterscreen GloSensor control cell line (AID 1347045; calls by dose curve; note: series mostly up to about 38 µM)
Method in brief: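 This counterscreen uses HEK293 cells expressing the GIP/pGS-40F cGMP biosensor. Compound-treated cells are challenged with 50 uM sodium nitroprusside, and the luciferase signal is compared before and after stimulation.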

[3] = biological target: Atrial natriuretic peptide receptor 1 (Homo sapiens) (UniProt P16066); test: Natriuretic polypeptide receptor (hNpr1) antagonism - Pilot screen (AID 1347049; calls by dose curve;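 note: agonist-evoked cGMP luminescence read 20 min after hNppA addition; series mostly up to about 58 µM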)
Atrial natriuretic peptide receptor 1 (Homo sapiens), sequence (P16066 whole entry, looked up): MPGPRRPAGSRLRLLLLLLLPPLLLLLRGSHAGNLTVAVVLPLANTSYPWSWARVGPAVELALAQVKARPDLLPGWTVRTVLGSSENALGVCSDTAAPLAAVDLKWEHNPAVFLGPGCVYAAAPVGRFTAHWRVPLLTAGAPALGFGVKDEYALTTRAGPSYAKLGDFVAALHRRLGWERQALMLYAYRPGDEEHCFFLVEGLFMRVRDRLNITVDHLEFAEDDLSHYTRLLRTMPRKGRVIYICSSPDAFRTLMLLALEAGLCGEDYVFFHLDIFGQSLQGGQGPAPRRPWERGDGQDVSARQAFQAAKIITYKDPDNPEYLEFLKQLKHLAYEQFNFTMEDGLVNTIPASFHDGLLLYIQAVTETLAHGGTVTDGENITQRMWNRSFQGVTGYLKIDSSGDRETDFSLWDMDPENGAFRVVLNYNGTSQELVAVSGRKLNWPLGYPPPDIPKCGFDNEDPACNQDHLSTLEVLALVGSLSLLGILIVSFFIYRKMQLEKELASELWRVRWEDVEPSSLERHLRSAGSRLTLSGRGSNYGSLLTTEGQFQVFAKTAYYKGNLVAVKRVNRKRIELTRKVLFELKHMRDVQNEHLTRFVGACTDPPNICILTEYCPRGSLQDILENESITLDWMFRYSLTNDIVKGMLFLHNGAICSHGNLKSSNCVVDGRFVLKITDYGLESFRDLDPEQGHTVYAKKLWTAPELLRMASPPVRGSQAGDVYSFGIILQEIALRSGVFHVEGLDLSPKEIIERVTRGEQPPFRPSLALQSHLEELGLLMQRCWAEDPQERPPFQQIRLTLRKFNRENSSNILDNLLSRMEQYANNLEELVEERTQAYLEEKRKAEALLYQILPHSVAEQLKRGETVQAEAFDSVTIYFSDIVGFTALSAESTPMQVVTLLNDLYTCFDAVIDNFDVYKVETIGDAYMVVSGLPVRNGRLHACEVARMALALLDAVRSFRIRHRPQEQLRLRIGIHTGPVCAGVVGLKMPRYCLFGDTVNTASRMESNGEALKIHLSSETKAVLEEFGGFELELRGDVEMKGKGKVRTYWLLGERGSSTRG
Method in brief: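 HEK293 cells co-expressing hNpr1 and the GloSensor pGS-40F cGMP luciferase sensor were preloaded with 2% GloSensor reagent for 2 h. Compounds were added for 30 min at room temperature, then cells were stimulated with 0.1 nM hNppA for 20 min before luminescence readout.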

[4] = NS1 protein of Zika virus - qHTS assay to identify small molecule inhibitors in human HEK 293 cells (AID 1347053); note: nearly all actives have a fitted effect of over 55% in size; note: potency is the fitted concentration of half-maximal effect
Method in brief: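 Inhibition of NS1 expression was scored in HEK 293 cells given compound 1 h ahead of MR766 virus (MOI = 0.5). Following 24 h at 37 C, two anti-NS1 antibodies generated a TR-FRET signal, scaled between uninfected and infected controls.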

[5] = biological target: T1, Tyrosine-protein phosphatase non-receptor type substrate 1 (Homo sapiens) + Leukocyte surface antigen CD47 (Homo sapiens) (UniProt P78324+Q08722); test: CD47-SIRPalpha protein protein interaction - LANCE assay qHTS validation (AID 1347057; active = well fitted curve in the direction sought with a large enough effect in the signal ratio, with a control signal flat, not every such curve was filed as active; the % refers to the signal ratio; note: series mostly up to about 38 µM)
T1 sequence (P78324 whole entry, looked up): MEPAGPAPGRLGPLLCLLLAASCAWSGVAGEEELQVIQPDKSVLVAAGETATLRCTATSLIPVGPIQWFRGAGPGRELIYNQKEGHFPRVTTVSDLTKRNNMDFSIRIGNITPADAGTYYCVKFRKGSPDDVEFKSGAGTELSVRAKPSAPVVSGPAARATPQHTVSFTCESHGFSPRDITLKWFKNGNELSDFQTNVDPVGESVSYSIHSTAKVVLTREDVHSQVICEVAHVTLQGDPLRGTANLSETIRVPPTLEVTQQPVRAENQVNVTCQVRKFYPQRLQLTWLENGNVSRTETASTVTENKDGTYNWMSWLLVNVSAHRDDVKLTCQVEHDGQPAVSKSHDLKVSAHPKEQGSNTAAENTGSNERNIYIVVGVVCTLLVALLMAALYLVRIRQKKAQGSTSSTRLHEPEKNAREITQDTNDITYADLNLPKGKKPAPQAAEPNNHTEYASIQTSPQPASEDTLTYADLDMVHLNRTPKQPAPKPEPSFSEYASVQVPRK
T1 sequence (Q08722 whole entry, looked up): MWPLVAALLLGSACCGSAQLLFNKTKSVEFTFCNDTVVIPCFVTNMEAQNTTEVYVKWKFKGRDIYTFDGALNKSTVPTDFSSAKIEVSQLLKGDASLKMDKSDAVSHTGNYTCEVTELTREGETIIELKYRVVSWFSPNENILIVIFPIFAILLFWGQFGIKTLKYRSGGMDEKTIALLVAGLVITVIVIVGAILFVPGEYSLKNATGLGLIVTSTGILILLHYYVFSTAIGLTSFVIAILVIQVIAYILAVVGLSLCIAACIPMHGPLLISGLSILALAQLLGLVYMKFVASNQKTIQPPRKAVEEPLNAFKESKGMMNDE
Method in brief: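 First, His-tagged CD47 and Eu-labelled anti-His antibody met the compound for 30 min; next, site-specifically biotinylated SIRPalpha was added for 30 min; finally streptavidin-APC was added before reading the TR-FRET ratio.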

[6] = biological target: T1, Tyrosine-protein phosphatase non-receptor type substrate 1 (Homo sapiens) + Leukocyte surface antigen CD47 (Homo sapiens); test: CD47-SIRPalpha protein protein interaction - HTRF assay qHTS validation (AID 1347058; active = well fitted curve in the direction sought with a large enough effect in the signal ratio, not every such curve was filed as active; the % refers to the signal ratio; note: series mostly up to about 38 µM)
Method in brief: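 TR-FRET read (Ch1/Ch2 ratio) of soluble extracellular CD47 and Avi-biotinylated SIRPalpha domains in PBS pH 7.4 with 0.05% IGEPAL; 7-point compound titration. Sequential 30 min room-temperature steps; non-biotinylated SIRPalpha as control inhibitor.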

[7] = biological target: T1, Tyrosine-protein phosphatase non-receptor type substrate 1 (Homo sapiens) + Leukocyte surface antigen CD47 (Homo sapiens); test: CD47-SIRPalpha protein protein interaction - Alpha assay qHTS validation (AID 1347059);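 note: bead proximity luminescence from CD47 binding SIRPalpha after compound preincubation with SIRPalpha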
Method in brief: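 Soluble extracellular domains: Avi-tag biotinylated SIRPalpha (25 nM) preincubated 30 min RT with compound, then 6His-CD47 (12.5 nM) 30 min; Ni-NTA acceptor and streptavidin donor beads (10 ug/mL) 30 min, AlphaScreen read. PBS pH 7.4, 0.05% IGEPAL.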

[8] = biological target: Parathyroid hormone/parathyroid hormone-related peptide receptor (Homo sapiens) (UniProt Q03431); test: qHTS for PTHR1 Agonists: Optimization Screen against the NCGC LOPAC library (AID 1347079);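 note: GloSensor cAMP luminescence in HEK-293 GP2 cells expressing human PTHR1 with IBMX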
Parathyroid hormone/parathyroid hormone-related peptide receptor (Homo sapiens), sequence (Q03431 whole entry, looked up): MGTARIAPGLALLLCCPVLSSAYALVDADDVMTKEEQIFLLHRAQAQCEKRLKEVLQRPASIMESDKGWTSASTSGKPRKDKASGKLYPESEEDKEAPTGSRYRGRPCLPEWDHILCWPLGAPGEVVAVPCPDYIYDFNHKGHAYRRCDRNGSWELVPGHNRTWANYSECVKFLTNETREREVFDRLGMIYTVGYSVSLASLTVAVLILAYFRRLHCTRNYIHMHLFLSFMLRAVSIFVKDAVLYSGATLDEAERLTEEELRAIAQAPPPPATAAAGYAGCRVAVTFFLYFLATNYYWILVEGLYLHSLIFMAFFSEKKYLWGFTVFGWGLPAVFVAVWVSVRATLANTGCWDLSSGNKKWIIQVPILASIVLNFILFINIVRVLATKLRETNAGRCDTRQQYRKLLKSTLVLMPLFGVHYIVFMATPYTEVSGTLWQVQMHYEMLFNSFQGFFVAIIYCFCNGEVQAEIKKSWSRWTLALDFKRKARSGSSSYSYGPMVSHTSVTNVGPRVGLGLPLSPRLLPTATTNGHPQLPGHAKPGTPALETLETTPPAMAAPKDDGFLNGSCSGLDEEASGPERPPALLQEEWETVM
Method in brief: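 Compounds were tested across a qHTS titration. PTHR1-expressing GP2 cells report cAMP rises via GloSensor luminescence after 1 hr compound exposure at 37C with IBMX present.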

[9] = qHTS of pediatric cancer cell lines to identify multiple opportunities for drug repurposing: Primary screen for TC32 cells (AID 1347089); note: nearly all actives have a fitted effect of over 60% in size; note: potency is the fitted concentration of half-maximal effect
Method in brief: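 Luminescent CellTiter-Glo read-out of metabolically active TC32 cells after 48 h compound exposure. Primary: MIPE 11-point, 0.78 nM–46 µM; NPC 8-point, 0.59 nM–46 µM. Confirmatory: 11-point dilutions.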

[10] = P-glycoprotein substrates identified in KB-3-1 adenocarcinoma cell line, qHTS therapeutic library screen (AID 1346986); note: nearly all actives have a fitted effect of over 60% in size
Method in brief: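 KB-3-1 parental cells and P-gp-overexpressing KB-8-5-11 (colchicine omitted during assay) plated at 500 cells/well, dosed in dose-response, incubated 72 h at 37 degree C. CellTiter-Glo luminescence read; KB-8-5-11 also tested with tariquidar.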

Measured: Potency

CC(C)NCC(O)COc1cccc2[nH]ccc12 (stereo not given)
not listed: [10]
inactive: all other assays above

CCN(CC)CCOC(=O)c1ccc(N)cc1
not listed: [10]
inactive: all other assays above

CS(=O)c1ccc(-c2nc(-c3ccc(F)cc3)c(-c3ccncc3)[nH]2)cc1 (stereo not given)
inactive: [10] | [1] | [9]

O=C(Nc1c(Cl)cncc1Cl)c1ccc(OC(F)F)c(OCC2CC2)c1
inactive: [10] | [9]

CCCNC(=O)NS(=O)(=O)c1ccc(Cl)cc1
not listed: [10]
inactive: all other assays above

CCCCC1C(=O)N(c2ccccc2)N(c2ccccc2)C1=O
inactive: [1] | [3] | [4] | [8] | [9]

Cc1ccc(Nc2cc(-c3cccc(N4C(=O)c5ccccc5C4=O)c3)ncn2)cc1NS(C)(=O)=O
inactive: [10] | [9]

O=C(O)c1c(Cl)c(Cl)c(Cl)c(Cl)c1-c1c2cc(I)c(=O)c(I)c-2oc2c(I)c(O)c(I)cc12
inactive: [1]

CC(=O)c1ccc(S(=O)(=O)NC(=O)NC2CCCCC2)cc1
not listed: [10]
inactive: all other assays above

Cc1cccc(C)c1OCC(C)N (stereo not given)
inactive: [1] | [3] | [4] | [8] | [9]

C[C@H](NC(=O)C(=O)Nc1ccccc1C(C)(C)C)C(=O)N[C@@H](CC(=O)O)C(=O)COc1c(F)c(F)cc(F)c1F
inactive: [10] | [9]

COc1cc2c(cc1OC)CN(CCc1ccc(NC(=O)c3cc(OC)c(OC)cc3NC(=O)c3cnc4ccccc4c3)cc1)CC2
inactive: [10] | [4] | [9]

CC(C)n1nc(-c2ccc3oc(N)nc3c2)c2c(N)ncnc21
active: [1] 1.3 nM and 32.6 nM | [4] 0.0209 µM | [9] 0.0117 µM

Cc1ccn(-c2ccc(-c3ncco3)cc2)c(=O)c1-c1ccc2nc(N)ncc2c1
inactive: [1] | [4]

O=c1cc(-c2ccccc2)oc2cc(O)c(O)c(O)c12
inactive: [1] | [4] | [9]

CC(C)(C)OC(=O)N[C@H]1CCCCCC=C[C@@H]2C[C@@]2(C(=O)NS(=O)(=O)C2CC2)NC(=O)[C@@H]2C[C@@H](OC(=O)N3Cc4cccc(F)c4C3)CN2C1=O
inactive: [1] | [4] | [9]

CCc1ccc(OCc2ccccc2C(=O)Nc2ccc3nc(C)cc(N)c3c2)cc1
active: [1] 7.43 µM | [4] 2.96 µM | [9] 20.8 µM

N[C@H](CSC(c1ccccc1)(c1ccccc1)c1ccccc1)C(=O)O
inactive: [1] | [4] | [9]

O=C(O)c1cc(-c2ccccc2)nc2ccccc12
inactive: [1] | [4] | [9]

Oc1ccc(C2CCN(c3ccnc4ccccc34)CC2)cc1O
inactive: [1] | [4] | [9]

CN(C)c1cc(NC(=O)CNC(C)(C)C)c(O)c2c1C[C@@H]1C[C@H]3[C@H](N(C)C)C(=O)C(C(N)=O)=C(O)[C@@]3(O)C(=O)C1=C2O
inactive: [1] | [4] | [9]

COc1ccc(-c2oc3c(CC=C(C)C)c(OC4O[C@H](CO)[C@@H](O)[C@H](O)[C@@H]4O)cc(O)c3c(=O)c2OC2O[C@@H](C)[C@H](O)[C@@H](O)[C@@H]2O)cc1 (stereo not given in full)
active: [1] 23.5 µM | [4] 18.7 µM
inactive: [9]

Cn1c(N2CCCCS2(=O)=O)nc(C(=O)NCc2ccc(F)cc2)c(O)c1=O
inactive: [1] | [4] | [9]

Cc1ccc(C(=O)Nc2cccc(C(F)(F)F)c2)cc1Nc1nc(-c2cccnc2)nc2c1cnn2C
inactive: [1] | [9]
active: [4] 14.8 µM

Cc1[nH]c(C=C2C(=O)Nc3ccc(S(=O)(=O)Cc4c(Cl)cccc4Cl)cc32)c(C)c1C(=O)N1CCC[C@H]1CN1CCCC1
inactive: [1] | [4] | [9]

O=C1C[C@@H](c2ccc(O)cc2)Oc2cc(O)cc(O)c21
inactive: [1] | [4] | [9]
